# From the supplement of paper PMC4466140
# Legend:
# Assay in all cases: SPOT peptide array binding signal intensity (averaged, normalized) (arbitrary units (background-subtracted, floor 0; scale differs between SH3 domains)); higher = stronger binding of the SH3 domain to the peptide
# AgAbp1 = biological target: AgAbp1
# In short: (§1)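 GST-SH3 fusions from four yeast species, purified on glutathione Sepharose, were incubated at 10 μg/ml overnight at 4°C on membranes of synthetic 15-mer peptides in which cysteines were replaced with serines. Binding signal is the normalized, background-subtracted spot intensity averaged over replicates, in domain-specific arbitrary units.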
# AgBbc1 = biological target: AgBbc1
# In short: as §1
# AgBem1-D1 = biological target: AgBem1-D1
# In short: as §1
# AgBzz1-D1 = biological target: AgBzz1-D1
# In short: as §1
# AgBzz1-D2 = biological target: AgBzz1-D2
# In short: as §1
# AgCyk3 = biological target: AgCyk3
# In short: as §1
# AgFus1 = biological target: AgFus1
# In short: as §1
# AgHof1 = biological target: AgHof1
# In short: as §1
# AgHse1 = biological target: AgHse1
# In short: as §1
# AgLsb1 = biological target: AgLsb1
# In short: as §1
# AgLsb4 = biological target: AgLsb4
# In short: as §1
# AgMyo5 = biological target: AgMyo5
# In short: as §1
# AgNbp2 = biological target: AgNbp2
# In short: as §1
# AgRvs167 = biological target: AgRvs167
# In short: as §1
# AgSho1 = biological target: AgSho1
# In short: as §1
# AgSla1-D1-D2 = biological target: AgSla1-D1-D2
# In short: as §1
# AgSla1-D3 = biological target: AgSla1-D3
# In short: as §1
# CaAbp1-D1 = biological target: CaAbp1-D1
# In short: as §1
# CaAbp1-D2 = biological target: CaAbp1-D2
# In short: as §1
# CaBbc1 = biological target: CaBbc1
# In short: as §1
# CaBem1-D1 = biological target: CaBem1-D1
# In short: as §1
# CaBzz1-D1 = biological target: CaBzz1-D1
# In short: as §1
# CaBzz1-D2 = biological target: CaBzz1-D2
# In short: as §1
# CaCyk3 = biological target: CaCyk3
# In short: as §1
# CaFus1 = biological target: CaFus1
# In short: as §1
# CaHof1 = biological target: CaHof1
# In short: as §1
# CaHse1 = biological target: CaHse1
# In short: as §1
# CaLsb1 = biological target: CaLsb1
# In short: as §1
# CaLsb4 = biological target: CaLsb4
# In short: as §1
# CaMyo5 = biological target: CaMyo5
# In short: as §1
# CaNbp2 = biological target: CaNbp2
# In short: as §1
# CaRvs167 = biological target: CaRvs167
# In short: as §1
# CaRvs167-3 = biological target: CaRvs167-3
# In short: as §1
# CaSho1 = biological target: CaSho1
# In short: as §1
# CaSla1-D1-D2 = biological target: CaSla1-D1-D2
# In short: as §1
# CaSla1-D3 = biological target: CaSla1-D3
# In short: as §1
# ScAbp1 = biological target: ScAbp1
# In short: as §1
# ScBbc1 = biological target: ScBbc1
# In short: as §1
# ScBem1-D1 = biological target: ScBem1-D1
# In short: as §1
# ScBzz1-D1 = biological target: ScBzz1-D1
# In short: as §1
# ScBzz1-D2 = biological target: ScBzz1-D2
# In short: as §1
# ScCyk3 = biological target: ScCyk3
# In short: as §1
# ScFus1 = biological target: ScFus1
# In short: as §1
# ScHof1 = biological target: ScHof1
# In short: as §1
# ScHse1 = biological target: ScHse1
# In short: as §1
# ScLsb1 = biological target: ScLsb1
# In short: as §1
# ScLsb2 = biological target: ScLsb2
# In short: as §1
# ScLsb3 = biological target: ScLsb3
# In short: as §1
# ScLsb4 = biological target: ScLsb4
# In short: as §1
# ScMyo3 = biological target: ScMyo3
# In short: as §1
# ScMyo5 = biological target: ScMyo5
# In short: as §1
# ScNbp2 = biological target: ScNbp2
# In short: as §1
# ScPex13 = biological target: ScPex13
# In short: as §1
# ScRvs167 = biological target: ScRvs167
# In short: as §1
# ScSho1 = biological target: ScSho1
# In short: as §1
# ScSla1-D1-D2 = biological target: ScSla1-D1-D2
# In short: as §1
# ScSla1-D3 = biological target: ScSla1-D3
# In short: as §1
# SpAbp1-D1 = biological target: SpAbp1-D1
# In short: as §1
# SpBbc1 = biological target: SpBbc1
# In short: as §1
# SpBzz1-D1 = biological target: SpBzz1-D1
# In short: as §1
# SpBzz1-D2 = biological target: SpBzz1-D2
# In short: as §1
# SpCyk3 = biological target: SpCyk3
# In short: as §1
# SpHof1 = biological target: SpHof1
# In short: as §1
# SpHof1-2 = biological target: SpHof1-2
# In short: as §1
# SpHof1-3 = biological target: SpHof1-3
# In short: as §1
# SpHse1 = biological target: SpHse1
# In short: as §1
# SpLsb1 = biological target: SpLsb1
# In short: as §1
# SpLsb4 = biological target: SpLsb4
# In short: as §1
# SpMyo1 = biological target: SpMyo1
# In short: as §1
# SpNbp2 = biological target: SpNbp2
# In short: as §1
# SpPex13 = biological target: SpPex13
# In short: as §1
# SpRvs167 = biological target: SpRvs167
# In short: as §1
# SpSla1-D1-D2 = biological target: SpSla1-D1-D2
# In short: as §1
# SpSla1-D3 = biological target: SpSla1-D3
# In short: as §1
binder,measurement,setting,value
TKRKRPARLIFYDSK,SPOT peptide array binding signal intensity,AgAbp1,113
same,SPOT peptide array binding signal intensity,AgBbc1,40.2
same,SPOT peptide array binding signal intensity,AgBem1-D1,82
same,SPOT peptide array binding signal intensity,AgBzz1-D1,26
same,SPOT peptide array binding signal intensity,AgBzz1-D2,20
same,SPOT peptide array binding signal intensity,AgCyk3,13.5
same,SPOT peptide array binding signal intensity,AgFus1,436
same,SPOT peptide array binding signal intensity,AgHof1,20.5
same,SPOT peptide array binding signal intensity,AgHse1,696
same,SPOT peptide array binding signal intensity,AgLsb1,3.5
same,SPOT peptide array binding signal intensity,AgLsb4,122
same,SPOT peptide array binding signal intensity,AgMyo5,≤ 0
same,SPOT peptide array binding signal intensity,AgNbp2,236
same,SPOT peptide array binding signal intensity,AgRvs167,3.67
same,SPOT peptide array binding signal intensity,AgSho1,94.5
same,SPOT peptide array binding signal intensity,AgSla1-D1-D2,1050
same,SPOT peptide array binding signal intensity,AgSla1-D3,1.25
same,SPOT peptide array binding signal intensity,CaAbp1-D1,717
same,SPOT peptide array binding signal intensity,CaAbp1-D2,662
same,SPOT peptide array binding signal intensity,CaBbc1,66.5
same,SPOT peptide array binding signal intensity,CaBem1-D1,16
same,SPOT peptide array binding signal intensity,CaBzz1-D1,108
same,SPOT peptide array binding signal intensity,CaBzz1-D2,40.2
same,SPOT peptide array binding signal intensity,CaCyk3,119
same,SPOT peptide array binding signal intensity,CaFus1,876
same,SPOT peptide array binding signal intensity,CaHof1,1.5
same,SPOT peptide array binding signal intensity,CaHse1,36.8
same,SPOT peptide array binding signal intensity,CaLsb1,1.5
same,SPOT peptide array binding signal intensity,CaLsb4,85
same,SPOT peptide array binding signal intensity,CaMyo5,3.5
same,SPOT peptide array binding signal intensity,CaNbp2,450
same,SPOT peptide array binding signal intensity,CaRvs167,19.8
same,SPOT peptide array binding signal intensity,CaRvs167-3,240
same,SPOT peptide array binding signal intensity,CaSho1,605
same,SPOT peptide array binding signal intensity,CaSla1-D1-D2,1
same,SPOT peptide array binding signal intensity,CaSla1-D3,25
same,SPOT peptide array binding signal intensity,ScAbp1,26
same,SPOT peptide array binding signal intensity,ScBbc1,22
same,SPOT peptide array binding signal intensity,ScBem1-D1,22.5
same,SPOT peptide array binding signal intensity,ScBzz1-D1,12
same,SPOT peptide array binding signal intensity,ScBzz1-D2,22
same,SPOT peptide array binding signal intensity,ScCyk3,62
same,SPOT peptide array binding signal intensity,ScFus1,354
same,SPOT peptide array binding signal intensity,ScHof1,0.5
same,SPOT peptide array binding signal intensity,ScHse1,1060
same,SPOT peptide array binding signal intensity,ScLsb1,5.5
same,SPOT peptide array binding signal intensity,ScLsb2,5
same,SPOT peptide array binding signal intensity,ScLsb3,239
same,SPOT peptide array binding signal intensity,ScLsb4,13
same,SPOT peptide array binding signal intensity,ScMyo3,2.5
same,SPOT peptide array binding signal intensity,ScMyo5,3
same,SPOT peptide array binding signal intensity,ScNbp2,975
same,SPOT peptide array binding signal intensity,ScPex13,3.5
same,SPOT peptide array binding signal intensity,ScRvs167,23.8
same,SPOT peptide array binding signal intensity,ScSho1,382
same,SPOT peptide array binding signal intensity,ScSla1-D1-D2,198
same,SPOT peptide array binding signal intensity,ScSla1-D3,13.2
same,SPOT peptide array binding signal intensity,SpAbp1-D1,190
same,SPOT peptide array binding signal intensity,SpBbc1,3
same,SPOT peptide array binding signal intensity,SpBzz1-D1,77.5
same,SPOT peptide array binding signal intensity,SpBzz1-D2,0.75
same,SPOT peptide array binding signal intensity,SpCyk3,8
same,SPOT peptide array binding signal intensity,SpHof1,172
same,SPOT peptide array binding signal intensity,SpHof1-2,27.5
same,SPOT peptide array binding signal intensity,SpHof1-3,380
same,SPOT peptide array binding signal intensity,SpHse1,299
same,SPOT peptide array binding signal intensity,SpLsb1,4
same,SPOT peptide array binding signal intensity,SpLsb4,205
same,SPOT peptide array binding signal intensity,SpMyo1,4.25
same,SPOT peptide array binding signal intensity,SpNbp2,584
same,SPOT peptide array binding signal intensity,SpPex13,11
same,SPOT peptide array binding signal intensity,SpRvs167,4.33
same,SPOT peptide array binding signal intensity,SpSla1-D1-D2,4
same,SPOT peptide array binding signal intensity,SpSla1-D3,7
QLLNPNRRAPRRPLS,SPOT peptide array binding signal intensity,AgAbp1,104
same,SPOT peptide array binding signal intensity,AgBbc1,451
same,SPOT peptide array binding signal intensity,AgBem1-D1,328
same,SPOT peptide array binding signal intensity,AgBzz1-D1,59
same,SPOT peptide array binding signal intensity,AgBzz1-D2,45
same,SPOT peptide array binding signal intensity,AgCyk3,2
same,SPOT peptide array binding signal intensity,AgFus1,158
same,SPOT peptide array binding signal intensity,AgHof1,89.8
same,SPOT peptide array binding signal intensity,AgHse1,144
same,SPOT peptide array binding signal intensity,AgLsb1,9.25
same,SPOT peptide array binding signal intensity,AgLsb4,25
same,SPOT peptide array binding signal intensity,AgMyo5,60.5
same,SPOT peptide array binding signal intensity,AgNbp2,4130
same,SPOT peptide array binding signal intensity,AgRvs167,2.83
same,SPOT peptide array binding signal intensity,AgSho1,7
same,SPOT peptide array binding signal intensity,AgSla1-D1-D2,33
same,SPOT peptide array binding signal intensity,AgSla1-D3,4
same,SPOT peptide array binding signal intensity,CaAbp1-D1,608
same,SPOT peptide array binding signal intensity,CaAbp1-D2,495
same,SPOT peptide array binding signal intensity,CaBbc1,1450
same,SPOT peptide array binding signal intensity,CaBem1-D1,122
same,SPOT peptide array binding signal intensity,CaBzz1-D1,220
same,SPOT peptide array binding signal intensity,CaBzz1-D2,135
same,SPOT peptide array binding signal intensity,CaCyk3,161
same,SPOT peptide array binding signal intensity,CaFus1,270
same,SPOT peptide array binding signal intensity,CaHof1,0.25
same,SPOT peptide array binding signal intensity,CaHse1,13.5
same,SPOT peptide array binding signal intensity,CaLsb1,0.25
same,SPOT peptide array binding signal intensity,CaLsb4,95.5
same,SPOT peptide array binding signal intensity,CaMyo5,6.75
same,SPOT peptide array binding signal intensity,CaNbp2,2950
same,SPOT peptide array binding signal intensity,CaRvs167,28.8
same,SPOT peptide array binding signal intensity,CaRvs167-3,5.25
same,SPOT peptide array binding signal intensity,CaSho1,72
same,SPOT peptide array binding signal intensity,CaSla1-D1-D2,1270
same,SPOT peptide array binding signal intensity,CaSla1-D3,0.25
same,SPOT peptide array binding signal intensity,ScAbp1,73
same,SPOT peptide array binding signal intensity,ScBbc1,271
same,SPOT peptide array binding signal intensity,ScBem1-D1,45
same,SPOT peptide array binding signal intensity,ScBzz1-D1,56
same,SPOT peptide array binding signal intensity,ScBzz1-D2,30.5
same,SPOT peptide array binding signal intensity,ScCyk3,65
same,SPOT peptide array binding signal intensity,ScFus1,104
same,SPOT peptide array binding signal intensity,ScHof1,≤ 0
same,SPOT peptide array binding signal intensity,ScHse1,779
same,SPOT peptide array binding signal intensity,ScLsb1,37.2
same,SPOT peptide array binding signal intensity,ScLsb2,370
same,SPOT peptide array binding signal intensity,ScLsb3,808
same,SPOT peptide array binding signal intensity,ScLsb4,31
same,SPOT peptide array binding signal intensity,ScMyo3,70.5
same,SPOT peptide array binding signal intensity,ScMyo5,122
same,SPOT peptide array binding signal intensity,ScNbp2,6040
same,SPOT peptide array binding signal intensity,ScPex13,50.5
same,SPOT peptide array binding signal intensity,ScRvs167,93.5
same,SPOT peptide array binding signal intensity,ScSho1,271
same,SPOT peptide array binding signal intensity,ScSla1-D1-D2,247
same,SPOT peptide array binding signal intensity,ScSla1-D3,17.2
same,SPOT peptide array binding signal intensity,SpAbp1-D1,90
same,SPOT peptide array binding signal intensity,SpBbc1,66.5
same,SPOT peptide array binding signal intensity,SpBzz1-D1,370
